# Target: UCHL1, P09936
# Assay: median log2 fold change of GCK-ALFA target abundance (FLAG IP / Myc IP barcode read proportion) (log2 ratio); each designed protein is fused to an ALFA-tag nanobody in HEK293 cells to bring the named protein to FLAG-tagged glucokinase (GCK); Myc marks an untargeted standard; higher = target protein stabilised (more abundant)
# Settings: target protein: 3xFLAG-MCP-GCK-ALFA reporter; HEK293 landing pad (RPLP)
# Summary of the method: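 The readout is target abundance, the per-binder median log2 ratio of FLAG to Myc barcode read proportions. It came from HEK293 landing-pad cells carrying a recombined ALFA-nanobody-fused binder library, induced with 2 μg mL^−1 doxycycline and transfected with a plasmid for a FLAG-tagged target and a Myc-tagged standard. After 48 h, lysates were immunoprecipitated with anti-FLAG and anti-Myc, and circular RNA barcodes were reverse transcribed, amplified and sequenced. Each barcode needed a proportion of at least 10^−7 in both replicates and each binder at least 3 barcodes per replicate, a pseudocount of 10^−6 was added, and the replicates were pooled.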
# UCHL1, P09936, sequence (P09936 whole entry, looked up, the tested form may be a part): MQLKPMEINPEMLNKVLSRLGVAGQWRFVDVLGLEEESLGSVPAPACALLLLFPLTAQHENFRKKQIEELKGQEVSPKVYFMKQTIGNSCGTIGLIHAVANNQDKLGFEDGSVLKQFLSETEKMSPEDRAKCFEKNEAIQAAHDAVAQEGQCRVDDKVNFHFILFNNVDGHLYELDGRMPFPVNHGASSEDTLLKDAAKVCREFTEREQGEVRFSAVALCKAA
row,Binder,median log2 fold change
1,uchl1_179_7503 (protein) AMKKVRIRATITFPKSTTMEQALAVAKEIAAALKELGVTGVSRIVVSRYNPENDPAHPDHMVITIGLVVPEEKAEAVIEAIKEIAAKAGAEVEIETEEVA,-0.0524
2,uchl1_179_7504 (protein) ARRLVRIRATIVFPRSTTREEALAVARRIHAALKELGVTGLINLRVSRYNPENNPEHPDRMVIRLGLVVPEELADAVEAAIRALAAEAGAEIEIEREAIA,0.192
3,uchl1_199_7505 (protein) SSRTEDIARNMAGRLLRYIRSPEVLAERARRLTRELIERQTHLSVEEITETLKLLVTYIHAERSPEETRAATDAIVEAVRELLGDEAAAAAIRAHTEALL,0.192
4,uchl1_199_7506 (protein) SSKTEDIARNMAGRLLRYIRTPEVLAARARRLTRLLIERQTDLSVEEITETLLKLVELVHKERTPEETRAVTDAIVEAVLELLGDEEAARRIREHAEELL,0.171
5,uchl1_199_7507 (protein) SSLTEDIARNMAGRLLRYIRTPEVLAARAAELTARLIREQTHLSVEELTEIFLLLVDYVHAERTPEETRAATDAIVAEVERLLGDAAAAARIRAHAAALL,0.269
6,uchl1_199_7508 (protein) SSKTEDIARNMAGRLLRYIRSPEVLAARARRLTERLIREQTHLSVEEITETFLLLVDYVHANRSPEQTRAVTDAIVEAVERELGDEEAAKRIREHTESLL,0.0747
7,uchl1_199_7509 (protein) SSKTRSIAINMAGRLLRYIMDPETARERALRLARELITRRPGLSVEEITETFELLVRLVAAERDPETVRAVTDAIVEAILELLGDEEAAARVRATAEALV,-0.0199
8,uchl1_199_7510 (protein) SSRTESIARNMAGRLLRYIMDPETARERARRLARRLITRRPGLSVEELTETFQLLVEYVAAERDPAVTRAVTDALVEAVREELGDEAAAAAVRARAEELL,-0.193
9,uchl1_199_7511 (protein) MTKEEDIARNMAGRLLRYELDPEKVRERARRLATLLVERLSHLSVEEITETFLILVELVAKENNPEVLRAVTEAIVEVVRERLGDEEAARRIRERAEELA,-0.27
10,uchl1_199_7512 (protein) MSRAESIARQVGGRLLSGIGSPEVLAAKAAALLRRVLARLPDLPDETLLEMVRILLEAIARERSPEAFAAVAAALIAVLDAERGIGAEVAAIAEEVRAAA,-0.679
11,uchl1_199_7513 (protein) MTRAESIARQVGGRLLSGIGSPEVLAARAARLLRLVLERLPDLPDEELLEAVRLLLRAIAAERSPEAFDAVAAALTAVLQEERGIGERMAAIAAEVRAEA,-0.209
12,uchl1_199_7514 (protein) MSRAESIARQVGGRLLSGVGSPEVLAARAARLLREVLARLPDLPDEELLAMVRILLEAIAKNRSPETFDAVAAALIAVLQEERGIGAAAAAIAAEVRAKA,-0.0877
13,uchl1_199_7515 (protein) MTRAESIAAQLGGRLLSGIYSPEVLAARAAALWADVLRRLSDLPDEELLEAFRILLEALAAAVDEASARAAAEAIVAVLAEERGIGERARAIADEVLAAR,0.16
14,uchl1_199_7516 (protein) MTRAESIARMLGGRLLRGIRDPEKLAARAAELTRRMLERLANLPDETILETVRLLLEAIARERSLEDARAAGEAIVEVLAEERGIGEAARAVVDEVLAAA,-0.835
15,uchl1_199_7517 (protein) MSREDDIARYMAGPFLLSNGSPEVVRARARERTRRLIRTRKDLSPEELTEIMVRFVEILAAHRDPETVRAATEGIVEAILEELGDEEAARRVRARAEELL,0.00596
16,uchl1_199_7518 (protein) MSREEDIARYMAGPFLFSNGSPEVVRARAYRLTVRLIRTRKDLSREELTAILVRFVEILAANRDPETVRAATEGIVEAVLEELGDEESAARIRAAAEALL,-0.219

row,Binder,median log2 fold change
1,uchl1_2_7519 (protein) KTVIVGVLVDMRAYDPETGREYRARHTLIGTETAIEAMVEEIRERILAFRDDVGVPVEVDLHIVSSREEVARRLEALLKEMAAELAPEGVTVRISVTVTK,-0.204
2,uchl1_2_7520 (protein) KARFVGVLVDMTSTDPETGKTYRSRRNYIGTESAIPAMMAEVKEDVLNFQKNVGLPVKVDLHIVADTQEALDAAKAEAEKMAAELAKEGATVTISGEVAE,-1.27
3,uchl1_2_7521 (protein) KAEFVGVLVDMTSTDPETGKTYRYRRNYIGTASAIPAMMAEVERDVLNFQENVGLPVDVALHIVASTEAALEAARAEAKKMAARLAAKGAKVTITGEVAK,-1.03
4,uchl1_2_7524 (protein) KTVFVGALVTLEAEDKETGKVYRYRRNLIGTESAIEALAKEVKELVLNFKEAVGLPVKATVHIVASREEVLKKAVEEFEKMAKELAKEGIEVEITSELTK,-0.455
5,uchl1_2_7525 (protein) KTVFVGALLTLTSVDEETGEVYRYRRTLIGTASAIEALAREVEELVLNFRDDVGLPVDAEVHLVASDEETLRRAREAFEKMAERLAEEGITVTITSEVAR,0.0632
6,uchl1_2_7526 (protein) KTKFVGVLVTLTSYNEETGKTYVSRRTLILSESGIEKLSEEILELVDRFKQVNGDNIKVKIHVVSTDEEALEKAKEKVEEAKEELEKRGVEVEVEYELVK,-0.696
7,uchl1_2_7527 (protein) KSKFVGVKVTLTAYNEETGKTYVSTRTLILSESGIENLSKEILDLVERFKQVNGDNIEVDIKAVSTDEEALEKAKKELEKAKKELEAKGVKVNITYELVK,-0.63
8,uchl1_2_7529 (protein) KTQFVGALVTMTATDPKTGKTYRARRILIGTADGIPAMMEEIEELALEFQKQTGVPVTVNVTVHVSKEEVAEEVKKKLEELKKRLAEKGITFTYEVIVHK,-0.784
9,uchl1_2_7530 (protein) KAEFVGALLTLTARDAETGETFRSRRTLIGTADAIEALMAEIEELALRFQADVGVPVTADIHVVVSNEETAERVREALARMAERLAAEGITVNVTVTVVR,-0.378
10,uchl1_2_7531 (protein) KKKTQFVGVLVTVRATRDGRELVARRTFIATESSIDALMAEVERYVRDFVAAAGTPARVAIRAVVSTEETGARVAAALAALAERLAPLAEEIEVTVEVRR,-0.524
11,uchl1_2_7532 (protein) ESVFVGVLVTITSRNEATGETKVARRTLIALESNIEALMEEVKELVLAFKEEHGGKTEVKIEVYATREEVAKRAREVAEKMKEELEAAGIDATVEVKLVK,-0.231
12,uchl1_2_7533 (protein) KTVFVGVRVTITSRNPETGEVRRAVRTFIFTESSLEALTEEIRELALAFKADHGGATTVRIEAVATREEVAERLRELLERLAEELAAEGIEVEIEVTVVK,-0.457
13,uchl1_2_7534 (protein) KTVFVGVKVTVTVTDPATGKTTTTTRTFIGTADSVDALADAVTDYILRVKADSKADVAAAVTVYSTDKAVVDRAVAALNARVPELAAAGVTVTVTGTVVK,0.287
14,uchl1_2_7535 (protein) KTKFVGVLVTLTATDAETGEVKTSRRTFIGTEDSVEALADEVKDYILDYKKDSGKAVKADIKIYSTDEEVVKKLEALLKEKEPELKAAGIEVNITGEVVK,-0.112
15,uchl1_2_7536 (protein) KTKFVGARVEIEAVDPETGKRYRSRRTLIGTASAIEAMAEEVRRLVLAFKEDVKAPVTVRVTVYASDEETAAKARAAFERMAAELAAEGITVEVEVVLVK,-0.837
16,uchl1_2_7537 (protein) KTRFVGVKVDIEARNEETGEVFRARRTLIGTADSIPAMAEEVERLVLEFQRRTGVPVRVEVHVYASDEETARLAREEFEKMAERLRKEGIEVRVEVTVVE,-0.302

# — the supplement of paper PMC12632987
